Screening data from PubChem BioAssay.
ATXN viability: Viability Counterscreen for Primary qHTS for Inhibitors of ATXN expression; Potency, µM (highest dose often 56.7 µM), hits mostly cytotoxic; AID 651635, 2014; S2 cells (HEK-293 line with an ATXN2-luciferase reporter) viability, CellTiter-Fluor protease fluorescence, 24 h; 400,000 tested, 0.49% active; note: potency is the fitted concentration of half-maximal effect; nearly all actives have a fitted effect of over 40% in size
USP1 inh: Inhibitors of USP1/UAF1: Primary Screen; Ubiquitin carboxyl-terminal hydrolase 1 (Homo sapiens), O94782; recombinant USP1/UAF1, Ub-Rhodamine cleavage fluorescence; Potency, µM (titrated, usually from 57.1 µM), inactives show top-dose activity change, negative = inhibition, usual class: inhibitors; 390,000 tested, 0.23% active; AID 743255, 2014; note: potency is the fitted concentration of half-maximal effect; % is set by controls: 0 for no effect and ±100 for the full control effect; nearly all actives have a fitted effect of over 60% in size
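Step one: compound is pinned into 1nM USP1/UAF1 in HEPES pH 7.8 buffer with TCEP. Step two: 15 min room-temperature incubation. Step three: Ub-Rho (150nM final) starts cleavage, tracked by fluorescence over six one-minute reads.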
USP2a inh: qHTS Assay for Inhibitors of Ubiquitin-specific Protease USP2a Using CHOP2 as the Reporter. Potency, µM (titrated, usually from 38.3 µM), for inactives: at the highest dose activity change, negative = inhibition, usual class: inhibitors. 330,000 tested, 0.01% active. AID 463254, 2010. USP2 core, Ub-CHOP2 coupled fluorogenic reporter, 485/531. Ubiquitin carboxyl-terminal hydrolase 2 (Homo sapiens), O75604;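 note: potency is the fitted concentration of half-maximal effect; plate controls were DMSO wells for no effect and full inhibition by NEM control for full effect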
Target sequence (O75604 whole entry, looked up): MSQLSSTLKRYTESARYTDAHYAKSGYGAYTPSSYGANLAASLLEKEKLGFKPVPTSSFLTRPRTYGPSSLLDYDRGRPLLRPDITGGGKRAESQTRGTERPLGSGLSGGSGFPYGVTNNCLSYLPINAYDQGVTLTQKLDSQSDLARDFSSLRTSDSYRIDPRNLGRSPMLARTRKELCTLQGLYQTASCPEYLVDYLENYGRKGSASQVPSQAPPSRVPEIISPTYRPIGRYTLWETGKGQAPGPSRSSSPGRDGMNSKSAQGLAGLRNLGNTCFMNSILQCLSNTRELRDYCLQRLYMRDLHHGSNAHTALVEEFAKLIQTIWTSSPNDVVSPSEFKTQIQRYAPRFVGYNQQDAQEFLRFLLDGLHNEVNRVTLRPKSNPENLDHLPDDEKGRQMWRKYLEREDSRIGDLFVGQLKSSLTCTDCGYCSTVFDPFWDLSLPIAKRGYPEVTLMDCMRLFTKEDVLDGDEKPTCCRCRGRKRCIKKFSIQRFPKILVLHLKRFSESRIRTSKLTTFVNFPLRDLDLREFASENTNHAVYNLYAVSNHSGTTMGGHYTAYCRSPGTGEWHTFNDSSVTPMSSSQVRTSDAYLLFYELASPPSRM
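USP2 core (10nM final) preincubated 30min RT with compound in 20mM Tris-HCl pH 8.0, 2mM CaCl2, 2mM beta-mercaptoethanol, 0.05% CHAPS; 25nM Ub-CHOP2 plus 25nM reporter substrate added, fluorescence (Ex485/Em531) read after 60min.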
IL1B secr inh: qHTS for Inhibitors of Inflammasome Signaling: IL-1-beta AlphaLISA Primary Screen; 360,000 tested, 4.7% active; THP-1 LPS/ATP IL-1B secretion, AlphaLISA, 16 h; stronger effect = lower value; activity change, % at 57.5 µM; in the data active = activity change below about -50%; inconclusive = mostly about -30% to -49%; note: % is set by controls: 0 for no effect and ±100 for the full control effect
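Secreted IL-1B measured by AlphaLISA bead assay after 16 h compound exposure of THP-1 cells; compounds (final up to 57.5 uM) added 1 h before LPS (250 ng/mL) and ATP (1.25 mM) stimulation; lower signal means less secretion.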
ATXN2 expr inh: Primary qHTS for Inhibitors of ATXN expression; HEK-293 ATXN2-luciferase reporter, luminescence, 24 h; Potency, µM (doses to about 57 µM), for the others: at the highest dose activity change, negative = inhibition, usual class: inhibitors; 360,000 tested, 0.72% active; note: potency is the fitted concentration of half-maximal effect; % is set by controls: 0 for no effect and ±100 for the full control effect; nearly all actives have a fitted effect of over 55% in size
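ATXN2-luciferase reporter cells (luciferase flanked by upstream and downstream ATXN2 gene portions) were treated 24 h at 37 °C with compounds at up to 57 uM. SteadyGlo luminescence gave expression; GF-AFC fluorescence gave viability.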
Numbers without * were called inactive; [ ] = remark or other dose. Rows were chosen to be rich in hits. Some 4.8% of all compounds tested hit in one or more screens of this group. Unless noted, calls come from the whole dose curve; as a rule, active = well fitted curve in the direction sought with a large enough effect; inconclusive = small, poorly fitted or top-dose-only effect, or another doubt; inactive = no such curve, though single readings can be large; an effect the other way counts as inactive or inconclusive.

For CC(=O)N1CCC2(CC1)C/C(=N\NC(=S)Nc1ccccc1F)c1cc(O)ccc1O2 the results were ATXN viability inactive, USP1 inh -2%, USP2a inh 3%, IL1B secr inh -76* and ATXN2 expr inh -10%[11.3 µM].
Screening Cc1ccc2nc(NCCCO)nc(-c3ccccc3)c2c1 returned ATXN viability inactive, USP1 inh -19%, USP2a inh 7%, IL1B secr inh -4 and ATXN2 expr inh -26%.
CC(C)(C)OC(=O)NCc1ccc(CNC(=O)c2nc[nH]c2C(=O)N2CCN(C(=O)OC(C)(C)C)CC2)cc1 was read as ATXN viability 18µM*, USP1 inh inconclusive, USP2a inh 0%, IL1B secr inh 18 and ATXN2 expr inh inconclusive.
CN1CCN(C(=O)c2cc3ccccc3cc2O)CC1 was read as ATXN viability inactive, USP1 inh 1%, USP2a inh 1%, IL1B secr inh -8 and ATXN2 expr inh 9%.
Screening Cc1ccsc1/C=N/NC(=O)c1ccc(Cn2cc(Br)cn2)o1 returned ATXN viability inactive, USP1 inh 1%, USP2a inh 4%, IL1B secr inh 8 and ATXN2 expr inh 12%.
`Cc1cccc(Nc2nc(NCc3ccco3)c3ccccc3n2)c1` gave USP1 inh -9%, USP2a inh inconclusive, IL1B secr inh -98* and ATXN2 expr inh 25µM*.
For COc1cc2c(cc1OC)/C(=C/C(=O)c1cccc([N+](=O)[O-])c1)NCC2 the results were ATXN viability inactive, USP1 inh -23%, USP2a inh -3%, IL1B secr inh -60* and ATXN2 expr inh -31%.
NC1=NC(=Nc2cccc(S(=O)(=O)N3CCOCC3)c2)c2ccccc21 was read as ATXN viability inconclusive, USP1 inh -18%, USP2a inh -4%, IL1B secr inh -60* and ATXN2 expr inh -27%.
`CCOc1cc(C=NNC(=O)N(c2ccccc2)c2ccccc2)ccc1O` gave ATXN viability inactive, IL1B secr inh -16 and ATXN2 expr inh 6%.
For CC1CCN(CCC(=O)Nc2ccc(Br)cc2)CC1 the results were ATXN viability inactive, USP1 inh -7%, IL1B secr inh -4 and ATXN2 expr inh -20%.
For CC(=O)Nc1ccc(OCC(=O)Nc2ccc(Cl)c(S(=O)(=O)N3CCOCC3)c2)cc1 the results were USP2a inh -2%.
Cc1ccc(S(=O)(=O)Nc2ccc3nc(-c4cccn4C)[nH]c3c2)cc1 was read as ATXN viability inconclusive, USP1 inh -24%, USP2a inh 0%, IL1B secr inh -50* and ATXN2 expr inh -13%.
`CC(C)C(=O)C1=Cc2cccc([N+](=O)[O-])c2OC1N1CCOCC1` (stereo not drawn) gave ATXN viability inactive, USP1 inh -14%, USP2a inh -2%, IL1B secr inh -60* and ATXN2 expr inh 6%.
CCCCc1c(C)c(C#N)c2nc3ccccc3n2c1NCCN(C)C was read as ATXN viability inactive, USP1 inh -25%, USP2a inh -1%, IL1B secr inh 12 and ATXN2 expr inh -6%.
Screening Cc1cccc(CCN(C(=O)c2csnn2)C(C(=O)NC2CCCC2)c2ccco2)c1 (stereo not drawn) returned ATXN viability inactive, USP1 inh inconclusive, USP2a inh 0%, IL1B secr inh -85* and ATXN2 expr inh -2%.
For COc1ccc(-n2c(=O)c3c(c4cc(OC)ccc4n3C)n(Cc3c(F)cccc3Cl)c2=O)cc1 the results were ATXN viability inactive, USP1 inh -19% and ATXN2 expr inh 2%.
Screening CCN(CC)CCNC(=S)Nc1ccc2nc(N3CCCC3)cc(C)c2c1 returned ATXN viability inactive, USP1 inh -14%, USP2a inh 1%, IL1B secr inh -66* and ATXN2 expr inh inconclusive.
COc1ccc(C(=O)Nc2nc(CC(=O)NCCc3ccccc3)cs2)cc1 was read as ATXN viability inactive, USP1 inh -10%, USP2a inh 0%, IL1B secr inh -52* and ATXN2 expr inh 22%.
Screening COc1ccc(N2CCN(CCNC(=O)Nc3cccc(C)c3C)CC2)cc1 returned ATXN viability inactive, USP1 inh -1%, USP2a inh 3% and IL1B secr inh 4.
Screening Cc1ccsc1C(=O)N(Cc1cc2cc3c(cc2nc1N1CCOCC1)CCC3)CC1CCCO1 (stereo not drawn) returned ATXN viability inactive.
COC(=O)c1c(NC(=O)COc2ccc(C)cc2Br)sc2c1CCCC2 was read as ATXN viability inactive, USP1 inh -9% and ATXN2 expr inh 5%.
Cc1ccc(S(=O)(=O)N2CC3(O)CN(C(=O)OC(C)C)N(C(=O)OC(C)C)CC3(OC(=O)Nc3c(C)noc3C)C2)cc1 (stereo not drawn) was read as ATXN viability inconclusive, USP1 inh -18%, IL1B secr inh -16 and ATXN2 expr inh 4%.
For CN(N=O)C(=O)N[C@@H]1[C@@H](O)[C@H](O)[C@@H](CO)O[C@@H]1O the results were ATXN viability inactive and ATXN2 expr inh 9%.
`CSc1cccc(NC(=O)/C=C/c2ccc(Cl)cc2)c1` gave ATXN viability inactive, USP1 inh -20%, USP2a inh 0%, IL1B secr inh -72* and ATXN2 expr inh 4%.
For O=C(N/N=C/c1sc(=O)n(Cc2ccc(Br)cc2)c1Cl)c1ccco1 the results were USP1 inh -2%, USP2a inh 3%, IL1B secr inh -78* and ATXN2 expr inh inconclusive.
Screening Cc1cc(C)cc(-n2c(C)cc(C(=S)N3CCOCC3)c2C)c1 returned ATXN viability inactive, USP1 inh -3%, USP2a inh 6%, IL1B secr inh -54* and ATXN2 expr inh -14%.
Screening CC(C)C(NS(=O)(=O)c1ccc2c(c1)oc(=O)n2C)C(=O)NCCc1ccc(Cl)cc1 (stereo not drawn) returned ATXN viability inactive, USP1 inh -24% and ATXN2 expr inh 14%.
For CCOc1ccc(CCN2C(=O)C(=O)N([C@@H](Cc3ccc(O)cc3)CN3CCC[C@H]3CN3C(=O)C(=O)NC[C@@H]3Cc3ccccc3)C[C@@H]2Cc2ccc(O)cc2)cc1 the results were ATXN viability inactive, IL1B secr inh -52* and ATXN2 expr inh 5%.
